Data as given in PubChem BioAssay AID2803 (The Scripps Research Institute Molecular Screening Center, 2010).
Out of some 2,000 compounds screened, about 1,300 (65%) were called active. Rule as the data show it: active = inhibition above about 43%; inactive = the rest. So high a share suggests a set chosen from earlier hits. Not all results are given here.

Target: Prolyl endopeptidase-like (Homo sapiens) (UniProt Q4J6C6)
Experiment: human PREPL enzyme inhibitors, confirmation, biochemical, fluorescence polarization (AID 2803);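 also: 0% = protein with DMSO and 100% = wells lacking protein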
Settings: recombinant PREPL, fluorescence polarization activity probe; at 5.96 µM; stronger effect = higher value

Chain of Prolyl endopeptidase-like (Homo sapiens) (Q4J6C6 whole entry, looked up): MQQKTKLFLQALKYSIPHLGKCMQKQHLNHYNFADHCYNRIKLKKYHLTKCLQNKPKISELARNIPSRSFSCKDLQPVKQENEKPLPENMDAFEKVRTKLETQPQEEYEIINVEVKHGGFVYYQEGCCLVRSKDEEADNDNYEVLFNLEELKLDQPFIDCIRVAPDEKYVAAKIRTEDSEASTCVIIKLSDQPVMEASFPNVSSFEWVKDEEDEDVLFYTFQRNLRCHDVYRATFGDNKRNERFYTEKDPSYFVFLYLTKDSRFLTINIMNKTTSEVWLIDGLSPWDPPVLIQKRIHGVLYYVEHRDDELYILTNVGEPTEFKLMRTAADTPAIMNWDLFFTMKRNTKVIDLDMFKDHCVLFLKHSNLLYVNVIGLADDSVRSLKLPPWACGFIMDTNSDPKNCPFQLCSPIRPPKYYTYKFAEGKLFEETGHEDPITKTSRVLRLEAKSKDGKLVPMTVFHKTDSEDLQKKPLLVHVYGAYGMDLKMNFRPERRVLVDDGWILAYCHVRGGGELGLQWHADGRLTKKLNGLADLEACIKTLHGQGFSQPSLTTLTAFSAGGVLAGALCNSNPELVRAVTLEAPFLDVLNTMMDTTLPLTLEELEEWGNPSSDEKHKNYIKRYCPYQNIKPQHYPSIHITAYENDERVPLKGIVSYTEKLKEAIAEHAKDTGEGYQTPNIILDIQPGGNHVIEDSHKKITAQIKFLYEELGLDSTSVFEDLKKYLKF

| Structure (SMILES) | inhibition |
| --- | --- |
| COc1ccc2[nH]c3c(c2c1)CCN[C@H]3C | 23.7% (inactive) |
| O=C(NCC(c1cccnc1)N1CCN(c2ccccc2)CC1)Oc1ccccc1 (stereo not drawn) | 39.3% (inactive) |
| CCOc1cccc(=NC2CCCCC2)c2c(C)[nH]c(C)c12 | 54.4% (active) |
